Pol kappa inh-1 = qHTS for Inhibitors of Polymerase Kappa | DNA polymerase kappa (Homo sapiens), Q9UBT6 | purified Pol kappa, fluorescent DNA synthesis assay, 10 min | Potency, µM (doses to about 107 µM), for the others: top-dose activity, negative = inhibition, actives largely listed as inhibitors | actives 0.53% (n = 400,000) | AID 588579, 2011; note: potency is the fitted concentration of half-maximal effect; % is set by controls: 0 for no effect and ±100 for the full control effect
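Pol kappa 10 nM + cpd, 15 min RT; start w/ substrate 50 nM final; fluorescence kinetic read, 0 and 10 min. Neg ctrl: buffer, no enzyme.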
Pol eta inh-1 = qHTS for Inhibitors of Polymerase Eta; DNA polymerase eta (Homo sapiens), Q9Y253; recombinant Pol eta, fluorescent DNA replication assay; Potency, µM (highest dose often 114 µM), for the others: top-dose activity change, negative = inhibition, actives largely listed as inhibitors; actives 1.2% (n = 390,000); note: potency is the fitted concentration of half-maximal effect; % is set by controls: 0 for no effect and ±100 for the full control effect
Target sequence (Q9Y253 whole entry, looked up): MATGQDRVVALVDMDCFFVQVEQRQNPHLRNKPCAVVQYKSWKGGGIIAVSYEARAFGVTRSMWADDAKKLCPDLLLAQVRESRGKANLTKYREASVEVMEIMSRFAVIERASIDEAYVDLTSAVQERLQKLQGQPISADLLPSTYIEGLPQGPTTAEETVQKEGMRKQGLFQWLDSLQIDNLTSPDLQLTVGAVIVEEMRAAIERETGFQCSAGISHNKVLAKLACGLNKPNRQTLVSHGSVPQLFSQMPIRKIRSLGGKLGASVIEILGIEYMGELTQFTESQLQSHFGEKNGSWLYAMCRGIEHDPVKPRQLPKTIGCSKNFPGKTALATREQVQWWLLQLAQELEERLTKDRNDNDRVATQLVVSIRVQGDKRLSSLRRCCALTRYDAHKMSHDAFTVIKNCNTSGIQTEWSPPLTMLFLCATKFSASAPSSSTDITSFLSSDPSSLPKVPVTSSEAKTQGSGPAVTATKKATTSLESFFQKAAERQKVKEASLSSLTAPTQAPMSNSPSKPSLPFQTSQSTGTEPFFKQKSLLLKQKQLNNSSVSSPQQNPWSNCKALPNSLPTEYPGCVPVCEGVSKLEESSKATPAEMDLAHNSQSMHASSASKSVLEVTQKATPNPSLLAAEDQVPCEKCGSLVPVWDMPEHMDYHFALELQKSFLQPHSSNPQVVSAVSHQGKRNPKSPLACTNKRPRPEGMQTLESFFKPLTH
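Pol eta at 10 nM preincubated with compounds 15 min at room temperature; reaction started with fluorescent substrate (50 nM final) and read kinetically at 0 and 10 min.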
PI5P4K alpha inh = qHTS for Inhibitors of phosphatidylinositol 5-phosphate 4-kinase (PI5P4K). Phosphatidylinositol 5-phosphate 4-kinase type-2 alpha (Homo sapiens), P48426. PI5P4Kalpha enzyme, ADP-Glo luminescence, 60 min; stronger effect = lower value. max response, %. actives 1.2% (n = 330,000). AID 652105, 2013; active = max response of -50% or lower; inconclusive = between -30% and -50%; inactive = -30% or higher; note: value at the top dose of about 77 µM; % is set by controls: 0 for no effect and ±100 for the full control effect
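Enzyme plus substrate dispensed, test compounds pinned in, then ATP (5 microM final) added. After 60 min at RT, ADP-Glo reagent 1 for 45 min and reagent 2 for 30 min preceded luminescence imaging.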
POLB inh = qHTS Assay for Inhibitors of DNA Polymerase Beta; Potency, µM (titrated, usually from 114 µM), without a hit: at the highest dose activity change, negative = inhibition, hits mostly inhibitors; P06746; Pol beta primer extension/strand displacement, fluorescence kinetic; actives 1.3% (n = 340,000); note: potency is the fitted concentration of half-maximal effect; % is set by controls: 0 for no effect and ±100 for the full control effect
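Enzyme-only controls used 10 nM Pol beta; buffer lacking enzyme served as negative control. Compound preincubated 15 min, then 50 nM substrate added; 0 and 10 min reads at room temperature.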
POLI inh = qHTS for Inhibitors of Polymerase Iota; DNA polymerase iota (Homo sapiens), Q9UNA4; Pol iota fluorescent replication assay, 10 min; Potency, µM (titrated, usually from 115 µM), for the others: top-dose activity, negative = inhibition, actives largely listed as inhibitors; actives 1% (n = 390,000); AID 588590, 2011; note: potency is the fitted concentration of half-maximal effect
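Fluorescent replication assay read twice, at 0 min and 10 min after adding 50 nM (final) substrate. Enzyme (10 nM) and compounds were first incubated 15 min at room temperature; enzyme-free buffer wells were negative controls.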
WRN inhibitor = qHTS for Inhibitors of WRN Helicase; Potency, µM (top dose mostly 114 µM), without a hit: at the top dose activity change, negative = inhibition, usual class: inhibitors; Bifunctional 3'-5' exonuclease/ATP-dependent helicase WRN (Homo sapiens), Q14191; actives 0.46% (n = 360,000); WRN helicase unwinding, fluorescent forked duplex, kinetic; note: potency is the fitted concentration of half-maximal effect; % is set by controls: 0 for no effect and ±100 for the full control effect; nearly all actives have a fitted effect of over 55% in size
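Kinetic fluorescence helicase assay: unwinding of a quenched forked DNA duplex (100 nM final) with 2 mM ATP final raises red fluorescence (525/598 nm). Compounds sat 15 min at room temperature with 20 nM WRN beforehand.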
TbPGK inh = qHTS for inhibitors of Phosphogylcerate Kinase: Hit Validation Screen; shares compounds with Pol kappa inh-1; TbPGK coupled GAPDH assay, Kinase-Glo luminescence; Potency, µM (titrated, usually from 57.5 µM), without a hit: at the highest dose activity change, negative = inhibition, most hits filed as inhibitors; actives 79% (n = 500); note: potency is the fitted concentration of half-maximal effect; % is set by controls: 0 for no effect and ±100 for the full control effect; nearly all actives have a fitted effect of over 65% in size
Pol iota confirm = qHTS for Inhibitors of Polymerase Iota: Confirmatory Assay for Cherry-picked Compounds; Pol iota primer extension, TAMRA/BHQ fluorescence; AID 720496, 2013; shares compounds with Pol kappa inh-1; actives 77% (n = 1,500); Potency, µM, hits mostly inhibitors; note: potency is the fitted concentration of half-maximal effect
Pol kappa inh-2 = qHTS for Inhibitors of Polymerase Kappa: Confirmatory Assay for Cherry-picked Compounds | shares compounds with Pol eta inh-1 | purified Pol-kappa, fluorescent strand-displacement substrate | Potency, µM, actives largely listed as inhibitors | actives 76% (n = 920) | AID 720501, 2013; note: potency is the fitted concentration of half-maximal effect
Pol eta inh-2 = qHTS for Inhibitors of Polymerase Eta: Confirmatory Assay for Cherry-picked Compounds | Potency, µM, usual class: inhibitors | actives 64% (n = 2,600) | Pol eta primer extension, TAMRA/BHQ fluorescence, 10 min | AID 720502, 2013 | shares compounds with Pol eta inh-1; note: potency is the fitted concentration of half-maximal effect
ADP-Glo interf = qHTS for Inhibitors of PI5P4K: ADP-Glo counter assay. shares compounds with PI5P4K alpha inh. ADP-Glo detection counter-screen, luciferase luminescence, no enzyme. Potency, µM (titrated, usually from 76.9 µM), inactives show at the highest dose activity change, negative = inhibition, actives largely listed as inhibitors. 1,100 tested, under 10 active. AID 743285, 2014
* hit, by the source's call; ? = inconclusive; . = no result given; [ ] = dose if it differs, or a comment. In the library only some 2.8% were active in any assay of this set; here they are far more common. Unless noted, calls come from the whole dose curve; as a rule, active = well fitted curve in the direction sought with a large enough effect; inconclusive = small, poorly fitted or top-dose-only effect, or another doubt; inactive = no such curve, though single readings can be large; an effect the other way counts as inactive or inconclusive.

SMILES	Pol kappa inh-1	Pol eta inh-1	PI5P4K alpha inh	POLB inh	POLI inh	WRN inhibitor	Pol eta inh-2	others
Cc1cnc(C(=O)OCc2nc3ccsc3c(=O)[nH]2)cn1	79µM*	10µM*	-65*	.	16µM*	50µM*	21*	Pol iota confirm=27*;ADP-Glo interf=-11%
Cc1ccc(-c2ccc(/C=C3\SC(N4CCOCC4)=NC3=O)o2)cc1	-18%	?	13	-11%	60%	-10%[57.1 µM]	.
O=C(O)c1ccc(NS(=O)(=O)c2ccc3c(c2)C2C=CCC2C(c2ccccc2F)N3)cc1 (stereo not given)	35µM*	10µM*	-51*	?	?	35µM*	19*	Pol iota confirm=38*;ADP-Glo interf=-3%
O=C(O)CSc1cc(NS(=O)(=O)c2ccc(Br)cc2)c2ccccc2c1O	89µM*	35µM*	?	89µM*	7.1µM*	50µM*	?	Pol iota confirm=?;Pol kappa inh-2=?
COc1ccc(/C=C/C(=O)Nc2nc(-c3cccs3)ns2)cc1OC	-7%	-19%	.	-9%	8%	.	.
COc1ccccc1-n1c(C)cc(/C=C2\C(=N)N3N=C(CC(=O)N4CCOCC4)SC3=NC2=O)c1C	0%	-2%	0	22%	14%	-2%	.
COc1ccc(S(=O)(=O)N2CCN(C(=O)C3COc4ccccc4O3)CC2)cc1 (stereo not given)	28µM*	10µM*	-74*	.	10µM*	50µM*	24*	Pol iota confirm=15*;Pol kappa inh-2=17*;ADP-Glo interf=4%
N#CCC(=O)Nc1ccc(C(=O)OCC(=O)N2CCN(C(=O)c3ccco3)CC2)cc1	45µM*	?	-22	.	45µM*	?	?	Pol iota confirm=?
Cn1cnnc1SCC(=O)Nc1ncc([N+](=O)[O-])s1	71µM*	2.8µM*	-50*	.	7.9µM*	40µM*	15*	Pol iota confirm=19*;Pol kappa inh-2=3.4*
COc1ccc2c(C)cc(SCC(=O)NC3CCCC3)nc2c1	-26%	-2%	0	.	-1%	5%	.
c1csc(CNc2nc(NCC3CCCCC3)c3sccc3n2)c1	.	.	.	.	.	-3%	.	ADP-Glo interf=2%
Cc1ccc(-c2cc(C(=O)NCc3ccco3)c3ccccc3n2)o1	79µM*	7.9µM*	-88*	18µM*	?	56µM*	?	Pol iota confirm=?;ADP-Glo interf=-1%
O=C(Nc1nccs1)c1cc(-c2ccco2)nc2ccccc12	?	4µM*	-86*	7.1µM*	22µM*	?	?	Pol iota confirm=?;ADP-Glo interf=-11%
CN(C)CCNc1ccc2ncn3c4ccc(O)cc4c(=O)c1c23	22µM*	?	0	.	79µM*	?	.	Pol iota confirm=12*;Pol kappa inh-2=9.5*
N#C/C(=C\c1cc(Cl)c(OCc2ccc(Cl)cc2)c(Cl)c1)C(N)=O	.	.	.	-23%	.	.	.
C/C(=N\NC(=O)c1cc(-c2cccc([N+](=O)[O-])c2)n[nH]1)c1ccccc1O	-32%	8.9µM*	-1	11µM*	-11%	?	.	Pol iota confirm=47*;Pol kappa inh-2=84*
CCOC(=O)c1c(C)oc2nc(C)nc(NCCc3ccc(SC)cc3)c12	-7%	-20%	.	0%	-8%	.	.
CC(=O)Nc1ccc(-n2nnnc2SCC(=O)Nc2cccc(NC(=O)c3ccco3)c2)cc1	-55%	?	3	?	28µM*	9%	?	Pol iota confirm=53*
COc1ccccc1CNc1nc(NCc2ccc(C(C)C)cc2)c2sccc2n1	.	.	.	.	.	-15%	.	ADP-Glo interf=-5%
Cc1ccc(NC(=O)CCNS(=O)(=O)c2ccc3[nH]c(=O)oc3c2)c(C)c1	-21%	-7%	1	?	-20%	-5%	.
Cc1c(NC(=O)C(C)(C)Oc2ccc(Cl)cc2)cccc1-c1nc2ccccc2o1	-5%	-18%	.	36%	-4%	.	.
CC(C)c1nc(SCC(=O)Nc2nccs2)c2ccccc2n1	-24%	32µM*	-3	25µM*	?	?	76*	Pol iota confirm=53*
O=[N+]([O-])c1cc(/C=N/n2c(-c3cccnc3)n[nH]c2=S)ccc1Cl	?	20µM*	?	5.6µM*	?	?	43*	Pol iota confirm=17*
COc1ccc2noc3c2c1C(=O)c1ccccc1-3	?	?	-14	.	?	?	.	Pol iota confirm=?
COc1ccc(C(=O)c2oc3ccccc3c2NC(=O)COc2cccc(C)c2C)cc1	-6%	-16%	.	-23%	8%	.	.
COc1c(-c2ccc(O)c(O)c2)oc2cc(O)cc(O)c2c1=O	14µM*	8.9µM*	?	4.5µM*	?	32µM*	24*	Pol iota confirm=42*
Cn1cccc1C(=O)OCc1nc2ccccc2c(=O)[nH]1	71µM*	20µM*	-53*	.	18µM*	-10%[11.6 µM]	?	Pol iota confirm=47*;ADP-Glo interf=-11%

Compound activity: PubChem, National Center for Advancing Translational Sciences (NCATS)
